# Records with an inconclusive call do not appear. Where a call stands in place of a potency, no number is given. The source made the active and inactive calls. Calls follow the shape of the dose curve; as a rule, active = well fitted curve in the direction sought with a large enough effect; inconclusive = small, poorly fitted or top-dose-only effect, or another doubt; inactive = no such curve, though single readings can be large; an effect the other way counts as inactive or inconclusive.
# Key:
# [1] = test system: Zika virus NS2B-NS3 protease; assay: Primary screen GU AMC qHTS for Zika virus inhibitors (AID 1347154); also: nearly all actives have a fitted effect of over 70% in size
# In short: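 Unlinked Zika NS2B hydrophilic domain/NS3 protease domain noncovalent complex (25 nM final) in 10 mM Tris-HCl pH 8.0, 0.01% Tween 20, with AMC peptide substrate. Fluorescence (ex 340, em 450 nm) change over 15 min, room temperature; percent inhibition fitted to 4-parameter Hill equation.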
# [2] = Primary qHTS for small molecule stabilizers of the endoplasmic reticulum resident proteome: Secreted ER Calcium Modulated Protein (SERCaMP) assay (AID 1508630)
# In short: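 GLuc-SERCaMP-expressing SH-SY5Y cells, pretreated 16 h with compound, are challenged with thapsigargin to empty ER calcium stores; after 4 h, coelenterazine is added directly to the medium and luminescence is imaged.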
compound,measurement,setting,value
C=C1Cc2c(Cl)cc3[nH]c4c5c3c2[C@@]2(O)[C@@H]1C[C@@H]2C(C)(C)O[C@H]5[C@@H]1CC[C@@]2(O)[C@@]35O[C@@H]3[C@@H](O)[C@@H](C(=O)O)O[C@H]5CC[C@]2(C)[C@@]41C,Potency,[1],inactive
same,Potency,[2],inactive

# Source: PubChem BioAssay (NCATS)
